Measured values as given in PMC4336329 (PLoS ONE, 2015).
In all, about 310,000 compounds went through this assay and about 14,000 (4.5%) showed an effect of 50% or more. The effect is printed as a negative number. For the sample, strong results were picked, then their nearest neighbours and some compounds at random.

Each compound was assayed against human ether-à-go-go-related gene (hERG) potassium channel (human, UniProt Q12809) (assay: primary screen, population patch clamp on CHO cells stably expressing hERG; higher = less effect of the substance).
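Note: peak tail current of the secondary pulse compared with the same well before compound.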

Chain of human ether-à-go-go-related gene (hERG) potassium channel (Q12809 whole entry, looked up): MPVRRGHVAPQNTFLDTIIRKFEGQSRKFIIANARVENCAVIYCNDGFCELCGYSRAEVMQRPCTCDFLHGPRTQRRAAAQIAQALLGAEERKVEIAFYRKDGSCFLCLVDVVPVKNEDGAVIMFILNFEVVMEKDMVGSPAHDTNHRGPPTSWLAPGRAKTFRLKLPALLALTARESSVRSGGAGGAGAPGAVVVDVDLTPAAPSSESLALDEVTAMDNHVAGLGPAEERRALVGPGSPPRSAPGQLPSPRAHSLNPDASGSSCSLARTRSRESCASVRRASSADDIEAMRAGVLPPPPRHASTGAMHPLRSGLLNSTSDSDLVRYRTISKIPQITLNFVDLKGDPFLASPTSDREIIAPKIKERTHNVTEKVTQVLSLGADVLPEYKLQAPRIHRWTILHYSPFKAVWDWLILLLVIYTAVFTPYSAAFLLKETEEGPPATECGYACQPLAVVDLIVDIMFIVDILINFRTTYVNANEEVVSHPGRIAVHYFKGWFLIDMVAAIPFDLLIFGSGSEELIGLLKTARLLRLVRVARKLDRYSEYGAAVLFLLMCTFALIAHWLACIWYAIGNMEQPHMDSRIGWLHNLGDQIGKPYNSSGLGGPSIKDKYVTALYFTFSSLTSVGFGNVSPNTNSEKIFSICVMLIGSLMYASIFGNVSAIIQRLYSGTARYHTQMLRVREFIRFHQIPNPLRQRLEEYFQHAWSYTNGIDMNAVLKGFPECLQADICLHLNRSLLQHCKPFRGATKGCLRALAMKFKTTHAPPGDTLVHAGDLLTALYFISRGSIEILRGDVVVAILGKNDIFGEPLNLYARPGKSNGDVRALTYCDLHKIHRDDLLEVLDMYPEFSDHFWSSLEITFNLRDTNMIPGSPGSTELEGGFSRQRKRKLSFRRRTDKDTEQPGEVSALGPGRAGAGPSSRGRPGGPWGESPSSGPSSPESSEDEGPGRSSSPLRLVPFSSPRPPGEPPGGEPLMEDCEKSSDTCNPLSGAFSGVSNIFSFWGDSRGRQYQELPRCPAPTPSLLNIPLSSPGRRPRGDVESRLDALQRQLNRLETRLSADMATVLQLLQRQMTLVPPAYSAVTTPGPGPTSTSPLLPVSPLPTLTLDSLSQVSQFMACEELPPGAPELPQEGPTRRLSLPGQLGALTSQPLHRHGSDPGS

Row | SMILES | hERG current change (%, negative = inhibition) at 10uM
1 | O=C(NC(=O)c1ccc(F)cc1)Nc1nc(-c2cccs2)cc(C(F)(F)F)n1 | 12.2%
2 | FC(F)(F)c1nc(N2CCCC2)ncc1-c1nnnn1-c1ccc(Cl)cc1 | -4.4%
3 | CCOC(=O)C(=O)NN=C(c1ccccc1)c1ccccc1 | 9.79%
4 | O=C(CSc1ccccc1)Nc1cc(S(=O)(=O)N2CCOCC2)ccc1N1CCOCC1 | 14.5%
5 | COc1cc2ncnc(NCc3cccc(Cl)c3)c2cc1OC | -63.9%
6 | Cc1nc2cc(-c3cccc(F)c3)nn2c(C)c1CCC(=O)N1CCN(c2ccccn2)CC1 | -13.1%
7 | O=C(CN1CCN(C(=O)C2CCC2)CC1)Nc1ccc(F)cc1 | -69.9%
8 | CN(C)CCNc1nc2sc3c(c2c(=O)n1-c1ccc(F)cc1)CCCCC3 | -33.3%
9 | Cc1ccc(Cn2c(CCC(=O)O)nc3ncccc3c2=O)cc1 | 13.4%
10 | CC1SC2(CN3CCC2CC3)NC1=O (stereo not drawn) | 18%
11 | Cc1ccc(C(=O)/C=C/c2ccc(-c3ccccc3[N+](=O)[O-])o2)cc1 | 12.5%
12 | Cc1cc(C)cc(N(CC(=O)NCC2CCCO2)C(=O)CCC(=O)Nc2nccs2)c1 (stereo not drawn) | 12.8%
13 | Cc1cccc(OCCCC(=O)Nc2ccc(N(C)C)cc2)c1 | -5.54%
14 | CCn1cc(/C=C(\NC(=O)c2ccccc2OC)C(=O)NCCCn2ccnc2)c2ccccc21 | -19.2%
15 | Cc1cc(Nc2ccc(Br)cc2F)n2nc(C)nc2n1 | -21.5%
16 | COc1ccc2nc(SC(C)C(=O)NC3(C#N)CCCCC3)[nH]c2c1 (stereo not drawn) | -20.1%
17 | Cc1cc(=O)[nH]c(Nc2cccc(Br)c2)n1 | 12.4%
18 | CN1CCN(c2ccccc2NC(=O)c2cccs2)CC1 | -47.5%
19 | O=C(NCCCC1CCCC1)C1CCC(=O)N(Cc2cccc(F)c2)C1 (stereo not drawn) | -15.2%
20 | COc1ccc(OC)c(C2=Nn3c(nnc3-c3ccncc3)SC2)c1 | -24.3%
21 | COc1cccc(OCC(O)CN2CCC(C)CC2)c1.Cl (stereo not drawn) | -12.3%

Row | SMILES | hERG current change (%, negative = inhibition) at 10uM
22 | O=C(N/N=C/C(Br)=C/c1ccccc1)c1ccncc1 | 0.715%
23 | COc1ccc(C(=O)Nc2ccc(S(=O)(=O)Nc3nccnc3OC)cc2)cc1 | 8.73%
24 | CCn1c(=O)c(C(=O)NCCc2ccccc2)c(O)c2ccccc21 | 19.7%
25 | O=C(CSc1nnc(CNC(=O)c2cccs2)o1)Nc1cccc(F)c1 | 4.85%
26 | Cc1ccc(-c2nn(-c3ccccc3)cc2C(=O)N2CCN(C3CCS(=O)(=O)C3)CC2)cc1 (stereo not drawn) | -68.8%
27 | Cc1c(N2CCCC2)cc2c(c1NC(=O)c1ccccc1Cl)C(C)(C)CC2(C)C | -25.6%
28 | Cc1cccc(N2C(=O)CC(N(O)c3ccccc3)C2=O)c1 (stereo not drawn) | 9.2%
29 | O=C(CSc1ccccc1Cl)NC1CCCc2ccccc21 (stereo not drawn) | -1.17%
30 | Cc1cccc(NC(=O)c2cc3ccccc3o2)c1 | -19.8%
31 | Cc1cc[n+](CC(=O)c2ccc3c(c2)OCCO3)cc1.[Br-] | -22.2%
32 | Cc1nn(Cc2cccc(C(=O)N3N=C(C(F)F)CC3(O)C(F)F)c2)c(C)c1[N+](=O)[O-] (stereo not drawn) | -19.6%
33 | O=C(CCC1CCCC1)Nc1ccon1 | 12.2%
34 | COc1ccc(NC(=O)OCC(C)C)cc1OC | 15.9%
35 | O=C(CN1CCOCC1)N1CCN(c2ccc([N+](=O)[O-])cc2)CC1 | -71.6%
36 | Cc1ccc(-n2c(O)c(C=NCc3ccccn3)c3ccccc3c2=O)cc1 | -3.79%
37 | CCc1ccc(OCC(O)CN2CCN(c3ccc(OC)cc3)CC2)cc1.Cl (stereo not drawn) | -49.3%
38 | COCc1ccccc1C1=CC(=O)C[C@H](c2ccc(OC)cc2)C1 | -12.3%
39 | OCCN1CCN(Cc2cc(Cl)c3cccnc3c2O)CC1 | 16.6%
40 | Cc1cc(C)c(OCCCCNCc2ccccc2)c(Cl)c1.O=C(O)C(=O)O | -68.5%
41 | O=C(NCc1ccccn1)c1cc(S(=O)(=O)N2CCCCC2)ccc1Cl | 3.78%
42 | Cc1ccc(CCn2c3c(c4ccccc42)CN(C)CC3)cn1 | -3.74%

Row | SMILES | hERG current change (%, negative = inhibition) at 10uM
43 | O=C(CN(C(=O)CCC(=O)Nc1ccccn1)c1ccc(F)cc1)NCc1ccco1 | 14.2%
44 | CN1CCN(c2ccc(NC(=O)c3ccc(Br)o3)cc2)CC1 | -16.2%
45 | CC(=O)c1ccc(NC(=S)N(Cc2ccccc2)C(C)C2CC2)cc1 (stereo not drawn) | 5.51%
46 | CC(c1ccccc1)N1C(=O)/C(=C/c2ccncc2)SC1=S (stereo not drawn) | 3.24%
47 | CCCC(=O)c1cc(F)c(N2CCN(S(=O)(=O)c3ccccc3)CC2)cc1C | 13.2%
48 | Cc1cc(OCC(=O)NCc2ccccn2)cc(C)c1Br | -69.4%
49 | CN1CCNC(=O)C1CC(=O)NCCc1ccccc1F (stereo not drawn) | 13.4%
50 | CCOc1ccccc1Nc1cc(C)nc2ccc(C)cc12 | -70.1%
51 | CCN(C(=O)CSc1nc2ccccc2c(=O)n1CCOC)C1CCS(=O)(=O)C1 (stereo not drawn) | -61.2%
52 | CCOc1ccc(-n2nnnc2-c2nc3ccccc3s2)cc1 | 11.9%
53 | Cc1cccc(CCNC(=O)C2CCC(=O)N(Cc3ccc(Cl)cc3)C2)n1 (stereo not drawn) | 5.05%
54 | COc1ccc(-c2c[n+]3c4n2CCCCC4=C(c2ccc(Br)cc2)C3)cc1.[Br-] | -75.1%
55 | C=CCNC(=O)c1cc2c(=O)n3cc(C)ccc3nc2nc1NCC1CCCO1 (stereo not drawn) | -73%
56 | COc1cc2ccccc2cc1C(=O)N1CCCCC1 | -0.827%
57 | Cc1ccc(S(=O)(=O)CCC(=O)c2ccc(F)cc2)cc1 | 8.7%
58 | O=C(Cc1cccc(F)c1F)NC1CCCN(Cc2ccc(Cl)cc2)C1 (stereo not drawn) | -21.7%
59 | Cc1ccccc1CN1CCC(n2nccc2NC(=O)c2ccc3c(c2)OCO3)CC1 | -9.06%
60 | O=C(Nc1cnn(Cc2ccccc2)c1)c1nc2ncccn2n1 | 6.14%
61 | CCOc1ccc2[nH]c3c(N4CCc5ccccc5C4)ncnc3c2c1 | 5.49%
62 | CCc1cccc(NC(=O)C2CCN(S(=O)(=O)c3ccc4c(c3)CC(C)N4C(C)=O)CC2)c1 (stereo not drawn) | 2.05%
63 | O=C(O)c1ccc2cc(-c3ccccc3)[nH]c2c1 | -30.8%

Row | SMILES | hERG current change (%, negative = inhibition) at 10uM
64 | C/C(=N/NC(N)=S)c1ccc(Br)s1 | 16.8%
65 | COc1ccc(-c2nn(-c3ccccc3F)cc2CNCCn2nc(C)cc2C)cc1 | -50.2%
66 | Cc1ccc(S(=O)(=O)N2CCN(Cc3nc4sc5c(c4c(=O)[nH]3)CCCC5)CC2)cc1 | -21.3%
67 | Cc1cccc(OCC(=O)Nc2ccc(NC(=O)c3ccco3)c(C)c2)c1 | -15.3%
68 | CCN1CCN(C(=O)Nc2cc(Cl)ccc2OC)CC1 | 2.98%
69 | COc1cc(C(=O)NCC2CCCCC2)cc(OC)c1OC | -67.3%
70 | CCOC(=O)C1CCN(C(=O)CCc2c(C)nc3cc(-c4ccc(OC)cc4OC)nn3c2C)CC1 | -70.7%
71 | CCOC(=O)N1CCN(c2ncnc3c2[nH]c2ccc(OC)cc23)CC1 | -44.1%
72 | O=C(CN1CCOCC1)Nc1ccc([N+](=O)[O-])cc1Br | -43.7%
73 | CCOC(=O)CNC(=O)c1cnc(Nc2ccccc2OC)c2ccccc12 | 5.33%
74 | Fc1ccc(-c2cc(-c3nnc4n3CCCCC4)c3ccccc3n2)cc1 | -63.5%
75 | CCCCN(CCCC)/C(N)=N/c1nc(C)cc(C)n1 | -80.2%
76 | C=CCN(C(=O)CCC(=O)Nc1cc(C)on1)C(C(=O)NC1CCCC1)c1ccc(C)cc1 (stereo not drawn) | 0.416%
77 | O=C(c1ccc(-c2ccc([N+](=O)[O-])cc2)o1)N1CCCCCCC1 | -22.7%
78 | O=C(CN1CCCCC1)NNc1nc(-c2ccccc2)c2cc(Cl)ccc2n1 | -58%
79 | CCOc1ccc(CCNC(=O)C2CCN(c3nnc(-n4cccc4)s3)CC2)cc1 | -0.834%
80 | O=C(NCCCN1CCCC1=O)c1ccc(OCc2ccccc2)cc1 | -12.9%
81 | COc1cc(OC)cc(C(=O)N2CCN(C(=O)COc3ccc4ccccc4c3)CC2)c1 | -64.8%
82 | O=C(CSc1nnc(-c2ccco2)o1)NC1CC2CCC1C2 (stereo not drawn) | -2.05%
83 | Nc1nc(-c2ccc(Cl)cc2)nnc1-c1ccc(Br)cc1 | 41%
84 | CC(Oc1ccc(F)cc1)C(=O)Nc1cc(S(=O)(=O)N2CCOCC2)ccc1N1CCCC1 (stereo not drawn) | 13.7%
